The supplement of paper PMC12494721
Where a name gives a salt, the structure may show the parent alone.

Tests used:
Conditions in all cases: incubation time: 27 h, anaerobic, 37 °C;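 for the amine columns active = adjusted P below 0.05 in both replicates with a change the same way and a mean fold change under 0.8 or over 1.25; inactive = the rest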
[1] = tested on: Clostridium sporogenes DSM 1664; assay: growth (OD595) fold change vs plate DMSO controls (fold change (ratio)); higher = more growth
Method in brief: (§1)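 Absorbance at 595 nm was read after shaking the anaerobic mGAM cultures, which had grown in 96-well plates for 27 h at 37 °C. After blank subtraction and background correction against 20 µM compound solutions in water, a calibration factor of 5 gave OD values. Growth is the fold change against the median of the plate's DMSO controls. Values are the mean of 2 biological replicates, with fold changes above 1.5 set to NA.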

Escherichia coli IAI1 [2] = assay: as above
Method in brief: as §1

[3] = tested on: Klebsiella aerogenes DSM 30053; assay: as above
Method in brief: as §1

[4] = tested on: Ruminococcus gnavus DSM 108212; assay: as above
Method in brief: as §1

[5] = tested on: Klebsiella aerogenes DSM 30053; assay: fold change of Histamine concentration vs plate DMSO controls (fold change (ratio)); higher = more amine produced, active = hit call of the paper (significant change in both replicates, either direction)
Method in brief: (§2)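 In 80 µL wells, cultures of four gut bacterial strains in mGAM started at OD 0.1 before a 1:1 dilution and grew anaerobically at 37 °C for 27 h. Compounds were added to 20 µM final, except sweeteners at 50 µM final. After extraction of whole cultures with cold acetonitrile/methanol plus 0.1% formic acid and centrifugation, amines were measured by LC–triple-quadrupole MS in dynamic MRM mode against external calibration curves, with within-batch drift correction. Values give fold change over DMSO controls on the same plate, averaged across 2 biological replicates.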

[6] = tested on: Clostridium sporogenes DSM 1664; assay: fold change of Tryptamine concentration vs plate DMSO controls (fold change (ratio)); higher = more amine produced, active = hit call of the paper (significant change in both replicates, either direction)
Method in brief: as §2

[7] = tested on: Ruminococcus gnavus DSM 108212; assay: as above
Method in brief: as §2

Escherichia coli IAI1 [8] = assay: fold change of Putrescine concentration vs plate DMSO controls (fold change (ratio)); higher = more amine produced, active = hit call of the paper (significant change in both replicates, either direction)
Method in brief: as §2

[9] = tested on: Klebsiella aerogenes DSM 30053; assay: as above
Method in brief: as §2

Escherichia coli IAI1 [10] = assay: fold change of Cadaverine concentration vs plate DMSO controls (fold change (ratio)); higher = more amine produced, active = hit call of the paper (significant change in both replicates, either direction)
Method in brief: as §2

[11] = tested on: Klebsiella aerogenes DSM 30053; assay: as above
Method in brief: as §2

[12] = tested on: Ruminococcus gnavus DSM 108212; assay: fold change of 2-Phenylethylamine concentration vs plate DMSO controls (fold change (ratio)); higher = more amine produced, active = hit call of the paper (significant change in both replicates, either direction)
Method in brief: as §2

SMILES | growth [1] | growth (Escherichia coli IAI1 [2]) | growth [3] | growth [4] | fold change of Histamine concentration [5] | fold change of Tryptamine concentration [6] | fold change of Tryptamine concentration [7] | fold change of Putrescine concentration (Escherichia coli IAI1 [8]) | fold change of Putrescine concentration [9] | fold change of Cadaverine concentration (Escherichia coli IAI1 [10]) | fold change of Cadaverine concentration [11] | fold change of 2-Phenylethylamine concentration [12]
CCN(CC)CCNC(C(=O)OCCC(C)C)c1ccccc1 (stereo not given) [Camylofine chlorhydrate] (20 µM) | 1.11 | 0.997 | 1.02 | 0.857 | 1.04 (inactive) | 0.953 (inactive) | 0.943 (inactive) | 0.998 (inactive) | 1 (inactive) | 0.985 (inactive) | 0.988 (inactive) | 0.94 (inactive)
CC(C(=O)O)c1ccc2c(c1)[nH]c1ccc(Cl)cc12 (stereo not given) [Carprofen] (20 µM) | 1.05 | 1.02 | 0.996 | 1.1 | 1.07 (inactive) | 0.958 (inactive) | 1.03 (inactive) | 1.05 (inactive) | 0.99 (inactive) | 1.03 (inactive) | 0.995 (inactive) | 1.06 (inactive)
CCN(CC)CCNC(=O)c1cc(S(C)(=O)=O)ccc1OC [Tiapride hydrochloride] (20 µM) | 0.729 | 0.484 | 0.715 | 0.09 | 0.997 (inactive) | 0.999 (inactive) | 1 (inactive) | 1.01 (inactive) | 0.992 (inactive) | 1.03 (inactive) | 1 (inactive) | 0.956 (inactive)
CC(C)(Oc1ccc(CCNC(=O)c2ccc(Cl)cc2)cc1)C(=O)O [Bezafibrate] (20 µM) | 1.06 | 1.01 | 0.993 | 0.854 | 0.964 (inactive) | 0.996 (inactive) | 1.01 (inactive) | 0.997 (inactive) | 0.991 (inactive) | 0.983 (inactive) | 0.992 (inactive) | 1.01 (inactive)
CCC(=O)c1ccc(O)cc1 [Paroxypropione] (20 µM) | 0.967 | 0.989 | 0.996 | 1 | 1.03 (inactive) | 0.946 (inactive) | 1.02 (inactive) | 1.01 (inactive) | 1.02 (inactive) | 1.01 (inactive) | 1.01 (inactive) | 0.952 (inactive)
COc1ccc(CN(CCN(C)C)c2ccccn2)cc1 [Pyrilamine maleate] (20 µM) | 1.02 | 0.962 | 0.981 | 0.868 | 1.02 (inactive) | 1.02 (inactive) | 1.02 (inactive) | 0.811 (inactive) | 1.07 (inactive) | 1.57 (active) | 1.04 (inactive) | 0.963 (inactive)
C[N+]1(CCCCC[N+]2(C)CCCC2)CCCC1 [Pentolinium bitartrate] (20 µM) | 0.933 | 0.986 | 1.01 | 0.709 | 1.06 (inactive) | 1.08 (inactive) | 0.98 (inactive) | 1.03 (inactive) | 1.01 (inactive) | 0.966 (inactive) | 0.999 (inactive) | 0.943 (inactive)
Clc1ccc(CSC(Cn2ccnc2)c2ccc(Cl)cc2Cl)cc1 (stereo not given) [Sulconazole nitrate] (20 µM) | 0.862 | 1.05 | 0.995 | 0.423 | 0.872 (inactive) | 1 (inactive) | 0.434 (active) | 0.922 (inactive) | 0.96 (inactive) | 0.499 (inactive) | 1.01 (inactive) | 0.667 (active)
C[C@@H]1C[C@H]2[C@@H]3C[C@H](F)C4=CC(=O)C=C[C@]4(C)[C@@]3(F)[C@@H](O)C[C@]2(C)[C@@]1(O)C(=O)CO [Flumethasone] (20 µM) | 1.02 | 1 | 1.01 | 1.2 | 0.997 (inactive) | 0.979 (inactive) | 1.01 (inactive) | 0.991 (inactive) | 0.989 (inactive) | 1.04 (inactive) | 0.991 (inactive) | 0.972 (inactive)
CN1C(C(=O)Nc2ccccn2)=C(O)c2ccccc2S1(=O)=O [Piroxicam] (20 µM) | 1.07 | 1.03 | 1.02 | 1.05 | 0.953 (inactive) | 1.09 (inactive) | 0.99 (inactive) | 1.03 (inactive) | 0.99 (inactive) | 1.02 (inactive) | 1.04 (inactive) | 0.999 (inactive)
CN(CCCCCCCCCCN(C)C(=O)Oc1cccc([N+](C)(C)C)c1)C(=O)Oc1cccc([N+](C)(C)C)c1 [Demecarium bromide] (20 µM) | 0.744 | 0.974 | 1.04 | 0.614 | 0.986 (inactive) | 0.871 (inactive) | 1.06 (inactive) | 0.987 (inactive) | 1.01 (inactive) | 1.03 (inactive) | 1.01 (inactive) | 1.06 (inactive)
O=C(Cn1ccnc1[N+](=O)[O-])NCCO [Etanidazole] (20 µM) | 0.988 | 1.01 | 1.06 | 0.954 | 0.832 (inactive) | 0.98 (inactive) | 1.28 (active) | 0.91 (inactive) | 1.03 (inactive) | 1.02 (inactive) | 1.11 (inactive) | 1.83 (active)
Cn1c(=O)c2c(ncn2CCO)n(C)c1=O [Etofylline] (20 µM) | 0.922 | 1.01 | 1.01 | 1.04 | 0.983 (inactive) | 0.964 (inactive) | 0.853 (inactive) | 1.01 (inactive) | 0.997 (inactive) | 1.03 (inactive) | 1 (inactive) | 0.839 (inactive)
COc1cc2c(cc1OC)CC(=O)N(CCCN(C)C[C@H]1Cc3cc(OC)c(OC)cc31)CC2 [Ivabradine hydrochloride] (20 µM) | 1.05 | 0.995 | 0.986 | 0.903 | 1.02 (inactive) | 1.01 (inactive) | 1.1 (inactive) | 0.924 (inactive) | 0.937 (inactive) | 0.895 (inactive) | 1.01 (inactive) | 1.1 (inactive)
CC(C)n1c(/C=C/C(O)CC(O)CC(=O)O)c(-c2ccc(F)cc2)c2ccccc21 (stereo not given) [Fluvastatin sodium salt] (20 µM) | 0.95 | 0.995 | 0.987 | 0.918 | 0.914 (inactive) | 0.881 (inactive) | 1.04 (inactive) | 1.02 (inactive) | 1.05 (inactive) | 1.07 (inactive) | 1.03 (inactive) | 0.984 (inactive)
O=C(NCC1CCCCN1)c1cc(OCC(F)(F)F)ccc1OCC(F)(F)F (stereo not given) [Flecainide acetate] (20 µM) | 0.94 | 0.991 | 1.01 | 0.997 | 1 (inactive) | 0.99 (inactive) | 1.03 (inactive) | 0.98 (inactive) | 0.976 (inactive) | 0.987 (inactive) | 0.989 (inactive) | 1.06 (inactive)
CN1CCN2c3ncccc3Cc3ccccc3C2C1 (stereo not given) [Mirtazapine] (20 µM) | 1.09 | 1.01 | 1 | 1.11 | 0.963 (inactive) | 1.12 (inactive) | 1.06 (inactive) | 0.964 (inactive) | 0.983 (inactive) | 0.984 (inactive) | 1.02 (inactive) | 1.04 (inactive)
COc1cc(N)c(Cl)cc1C(=O)NC1CCN(CCCOc2ccc(F)cc2)CC1OC (stereo not given) [Cisapride] (20 µM) | 0.913 | 0.988 | 0.969 | 0.705 | 0.959 (inactive) | 0.972 (inactive) | 0.922 (inactive) | 1 (inactive) | 0.983 (inactive) | 1.02 (inactive) | 0.993 (inactive) | 0.929 (inactive)
CC(C)(C)NC(=O)[C@@H]1C[C@@H]2CCCC[C@@H]2CN1C[C@@H](O)[C@H](Cc1ccccc1)NC(=O)[C@H](CC(N)=O)NC(=O)c1ccc2ccccc2n1 [Saquinavir mesylate] (20 µM) | 0.98 | 1.1 | 1.03 | 1.12 | 0.937 (inactive) | 0.966 (inactive) | 0.979 (inactive) | 1.24 (inactive) | 0.993 (inactive) | 0.944 (inactive) | 1.01 (inactive) | 1.03 (inactive)
C[C@@H](CN1CC(=O)NC(=O)C1)N1CC(=O)NC(=O)C1 [Dexrazoxane hydrochloride] (20 µM) | 1.26 | 1.01 | 1.05 | 0.949 | 1.01 (inactive) | 0.997 (inactive) | 1.03 (inactive) | 0.979 (inactive) | 1.02 (inactive) | 0.988 (inactive) | 1.01 (inactive) | 1.02 (inactive)
NCCCCCC(=O)O [Aminocaproic acid] (20 µM) | 0.927 | 1.04 | 1.04 | 1.06 | 0.969 (inactive) | 1.08 (inactive) | 1.04 (inactive) | 1.11 (inactive) | 0.996 (inactive) | 0.983 (inactive) | 1.02 (inactive) | 1.09 (inactive)
C[C@@](Cc1ccc(O)c(O)c1)(NN)C(=O)O [Carbidopa] (20 µM) | 0.93 | 0.989 | 1.03 | 0.905 | 0.98 (inactive) | 1.04 (inactive) | 1 (inactive) | 1.05 (inactive) | 1.01 (inactive) | 0.994 (inactive) | 1 (inactive) | 0.963 (inactive)
O=C1c2cccc(O)c2C(=O)c2c(O)cccc21 [Danthron] (20 µM) | 0.931 | 1.21 | 1.01 | 0.841 | 0.93 (inactive) | 1.02 (inactive) | 1 (inactive) | 1.24 (inactive) | 0.975 (inactive) | 1 (inactive) | 1.01 (inactive) | 0.965 (inactive)
CC(C(=O)O)c1ccc(N2Cc3ccccc3C2=O)cc1 (stereo not given) [Indoprofen] (20 µM) | 1.13 | 0.99 | 0.973 | 1.01 | 1.04 (inactive) | 1.03 (inactive) | 1.09 (inactive) | 0.977 (inactive) | 0.993 (inactive) | 0.998 (inactive) | 0.982 (inactive) | 1.11 (inactive)
C[C@]12CC[C@H]3C(=CCc4cc(O)ccc43)[C@@H]1CCC2=O [Equilin] (20 µM) | 0.994 | 0.964 | 0.954 | 1 | 1.01 (inactive) | 1.02 (inactive) | 0.996 (inactive) | 1.07 (inactive) | 0.996 (inactive) | 1.03 (inactive) | 0.978 (inactive) | 0.93 (inactive)
